From PubChem BioAssay AID493194 (Broad Institute, 2011)
Measured potencies and affinities stand elsewhere. Results filed as inconclusive are left out. The source made the active and inactive calls.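 Rule for the calls: active = a valid curve of falling signal whose half-effect concentration is at most ten times the top tested dose; inconclusive = flat curve at 30 to 70% inhibition, or poor fit; inactive = signal rise, flat within 30%, or potency beyond limit.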

These compounds were tested against Scavenger receptor class B member 1 (Mus musculus) (UniProt Q61009) (assay: inhibitors of SR-BI mediated HDL lipid uptake, dose response, ldlA[mSR-BI] cells, fluorescence, cherry pick (AID 493194;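 note: CHO cells lacking LDL receptor and overexpressing mouse SR-BI; cellular uptake of fluorescently labeled HDL measured as cell fluorescence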)). Details: CHO ldlA[mSR-BI] DiI-HDL uptake fluorescence, 3 h; series mostly up to 35 µM.
Scavenger receptor class B member 1 (Mus musculus), sequence (Q61009 whole entry, looked up): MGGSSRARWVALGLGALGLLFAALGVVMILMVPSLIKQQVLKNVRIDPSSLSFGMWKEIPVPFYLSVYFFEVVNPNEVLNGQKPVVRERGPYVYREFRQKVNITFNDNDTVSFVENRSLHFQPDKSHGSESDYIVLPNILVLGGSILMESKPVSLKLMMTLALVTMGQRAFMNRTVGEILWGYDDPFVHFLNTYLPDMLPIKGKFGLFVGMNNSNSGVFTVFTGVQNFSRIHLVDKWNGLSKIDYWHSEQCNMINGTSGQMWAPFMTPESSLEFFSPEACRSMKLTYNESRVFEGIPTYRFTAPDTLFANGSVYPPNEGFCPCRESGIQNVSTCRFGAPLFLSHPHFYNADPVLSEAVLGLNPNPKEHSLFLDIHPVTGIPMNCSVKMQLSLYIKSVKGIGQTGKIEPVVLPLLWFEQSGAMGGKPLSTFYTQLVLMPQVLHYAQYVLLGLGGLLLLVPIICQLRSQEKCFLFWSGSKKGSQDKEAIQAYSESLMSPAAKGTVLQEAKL

outcome, inactive:
O=C(c1ccc(-n2nc(C(F)(F)F)c3c2CCCC3)cc1)N1CCOCC1
O=C(Nc1ccc(-c2nc3ccccc3o2)cc1)c1cc(-n2cnnc2)ccc1Cl
COc1cc([N+](=O)[O-])ccc1NC(=O)NCC1CCN(Cc2ccc(Cl)cc2)CC1
COc1ccc(CCn2c(C)cc(C(=O)CSc3nc(N)cc(=O)[nH]3)c2C)cc1
COC(=O)c1cnc(Oc2ccc(NC(=O)NC(=O)c3c(OC)cccc3OC)cc2)cc1C(F)(F)F
COc1cc(/C=C\C(=O)NCc2ccc3c(c2)cc(C)n3C)cc(OC)c1OC
CCOC(=O)C(C)(C)Sc1nc2c(cnn2-c2ccc(F)cc2)c(=O)[nH]1
N#Cc1ccc(C(=O)N2CCC3CC2c2cc(-c4ccccc4)ccc23)cc1 (stereo not drawn)
CN(Cc1ccccc1N1CCCC1)C(=O)c1cc2cc(Cl)ccc2o1
COc1ccc2c(c1)-c1c(sn(-c3ccc(OC)c(OC)c3)c1=S)C(C)(C)N2
CNc1cnn(-c2ccc(C)cc2)c(=O)c1Sc1ccc(C)cc1
CC(C)(C)C(=O)Nc1sc2c(c1-c1nc3ccccc3[nH]1)CCCC2
Cc1ccc(S(=O)(=O)N2CCC(C(=O)NNC(=O)c3cccnc3)CC2)cc1
O=C(Nc1nc(-c2ccccn2)cs1)c1ccc(-c2ccccc2F)o1
Cc1ccc(-c2nnc(N3CCC(C)CC3)c3ccccc23)cc1C
O=C1[C@@H]2Cc3c([nH]c4ccccc34)C(c3cccc([N+](=O)[O-])c3)N2C(=O)CN1CCCO (stereo partly drawn)
O=C(Nc1ccccc1)C1=C(O)CC(c2ccoc2)CC1=Nc1ccccc1 (stereo not drawn)
COc1ccc(C(=O)N2CCN(c3ccc([N+](=O)[O-])c(NCCc4ccc(OC)c(OC)c4)c3)CC2)cc1
CCCCNc1c(-c2ccc(-c3ccc(C(C)=O)cc3)c(OC)c2)nc2cnccn12
Cc1ccccc1NC(=O)N(CCc1nc2ccccc2[nH]1)Cc1ccccc1
O=C(CN1CCOCC1)Nc1nc(-c2ccc3c(c2)CCN3S(=O)(=O)c2ccccc2)cs1
COc1ccc(C2c3sc(=O)[nH]c3SC3C4CCC(C4)C23)cc1OC (stereo not drawn)
CN(C)S(=O)(=O)N1CCN(C(=O)N(c2ccccc2)c2ccccc2)CC1
Cc1cc(C)cc(NC(=O)CCc2c(C)nn(-c3ccc(N4CCCCC4)nn3)c2C)c1
CCOc1ccc(NC(=O)CN2CCN(CC(=O)Nc3ccc(Cl)c(C(F)(F)F)c3)CC2)cc1
CCOC(=O)C1CCCN(C(=O)c2cc(COc3ccc(C)nc3)on2)C1 (stereo not drawn)
CC(=O)c1c(C)[nH]c(C(=O)Nc2ccc(C)c(S(=O)(=O)Nc3ccc(C)cc3C)c2)c1C
O=C(c1ccc(S(=O)(=O)NCc2ccco2)cc1)N1CCN(Cc2ccccc2)CC1
Cc1cccc(NC(=O)C2(C)CC3c4ccccc4C2c2ccccc23)c1C (stereo not drawn)
O=C(NC1CCCCC1)C(c1ccc2ncccc2c1)N(Cc1ccco1)C(=O)c1ccc2c(c1)OCCO2 (stereo not drawn)
O=C(O)c1cc(N2C(=O)C=CC2=O)cc(N2C(=O)C=CC2=O)c1
COc1ccccc1NC(=O)CN1CCN(CC(=O)Nc2ccc(OCc3ccccc3)cc2)CC1
COCCOC(=O)c1[nH]c2c(c1C)C(=O)CC(c1ccco1)C2 (stereo not drawn)
COCCN(Cc1cn(C)nc1-c1ccc(Oc2ccccc2)cc1)C(C)C
CC(C)(C)OC(=O)N1CSC[C@H]1C(=O)NC[C@H](CC(=O)O)c1ccc(Cl)cc1
COCCN(C(=O)COC(=O)c1ccccc1Nc1ccccc1)c1c(N)n(Cc2ccccc2)c(=O)[nH]c1=O
COc1cccc(-c2csc(N3CCN(CC(=O)NNC(=O)c4ccc(Br)cc4)CC3)n2)c1
Cc1sc(NC(=O)c2cccc([N+](=O)[O-])c2)c(C(N)=O)c1-c1ccc(C(C)(C)C)cc1
